The record followed here is the supplement of paper PMC6411743.

Compound in the assay: Nc1nc2c(ncn2[C@@H]2O[C@H](COP(=O)(O)OP(=O)(O)OP(=O)(O)O)[C@@H](O)[C@H]2O)c(=O)[nH]1 [guanosine triphosphate]
In words: NP40-soluble protein abundance relative to vehicle (solubility fold change) (ratio); higher = more soluble protein in presence of GTP. The essentials: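 Crude Jurkat lysate, prepared by Dounce homogenisation, was exposed to eight concentrations from 0.1 to 10 mM for 10 min at room temperature and then 3 min at 37 °C. Solubilisation used 0.8% NP40 with benzonase for 60 min at 4 °C, followed by ultracentrifugation and TMT labelling of the supernatant for LC-MS/MS. After vsn normalisation of intensities, each value is the fold change against the detergent-processed vehicle within each replicate, across three independent experiments.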

± gives the standard deviation of the averaged measurements. Of roughly 5,400 targets only a part is listed; those with the largest changes were picked by preference.

Chain of UniProt Q14156 (Q14156 whole entry): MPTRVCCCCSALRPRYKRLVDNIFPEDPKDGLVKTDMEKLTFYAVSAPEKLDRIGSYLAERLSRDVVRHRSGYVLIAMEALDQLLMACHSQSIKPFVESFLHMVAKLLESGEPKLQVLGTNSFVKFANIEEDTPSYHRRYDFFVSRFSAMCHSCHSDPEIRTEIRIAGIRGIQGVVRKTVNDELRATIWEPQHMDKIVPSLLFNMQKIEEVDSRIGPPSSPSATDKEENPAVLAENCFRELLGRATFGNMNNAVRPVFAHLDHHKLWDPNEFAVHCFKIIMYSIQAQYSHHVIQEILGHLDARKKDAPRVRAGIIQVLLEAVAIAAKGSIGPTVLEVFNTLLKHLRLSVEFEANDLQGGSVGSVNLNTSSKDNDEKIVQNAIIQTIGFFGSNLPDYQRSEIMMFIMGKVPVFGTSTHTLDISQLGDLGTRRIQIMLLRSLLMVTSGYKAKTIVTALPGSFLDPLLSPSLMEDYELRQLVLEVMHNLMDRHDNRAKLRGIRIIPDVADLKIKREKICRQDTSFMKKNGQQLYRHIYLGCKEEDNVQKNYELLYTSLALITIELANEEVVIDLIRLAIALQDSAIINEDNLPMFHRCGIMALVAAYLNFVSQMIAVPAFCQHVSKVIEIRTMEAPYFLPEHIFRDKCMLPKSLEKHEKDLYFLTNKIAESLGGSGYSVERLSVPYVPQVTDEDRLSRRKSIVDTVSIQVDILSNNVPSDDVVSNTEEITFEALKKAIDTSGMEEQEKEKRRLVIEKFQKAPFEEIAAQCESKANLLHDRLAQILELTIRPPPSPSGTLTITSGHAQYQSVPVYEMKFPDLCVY
Chain of UniProt Q13769 (Q13769 whole entry): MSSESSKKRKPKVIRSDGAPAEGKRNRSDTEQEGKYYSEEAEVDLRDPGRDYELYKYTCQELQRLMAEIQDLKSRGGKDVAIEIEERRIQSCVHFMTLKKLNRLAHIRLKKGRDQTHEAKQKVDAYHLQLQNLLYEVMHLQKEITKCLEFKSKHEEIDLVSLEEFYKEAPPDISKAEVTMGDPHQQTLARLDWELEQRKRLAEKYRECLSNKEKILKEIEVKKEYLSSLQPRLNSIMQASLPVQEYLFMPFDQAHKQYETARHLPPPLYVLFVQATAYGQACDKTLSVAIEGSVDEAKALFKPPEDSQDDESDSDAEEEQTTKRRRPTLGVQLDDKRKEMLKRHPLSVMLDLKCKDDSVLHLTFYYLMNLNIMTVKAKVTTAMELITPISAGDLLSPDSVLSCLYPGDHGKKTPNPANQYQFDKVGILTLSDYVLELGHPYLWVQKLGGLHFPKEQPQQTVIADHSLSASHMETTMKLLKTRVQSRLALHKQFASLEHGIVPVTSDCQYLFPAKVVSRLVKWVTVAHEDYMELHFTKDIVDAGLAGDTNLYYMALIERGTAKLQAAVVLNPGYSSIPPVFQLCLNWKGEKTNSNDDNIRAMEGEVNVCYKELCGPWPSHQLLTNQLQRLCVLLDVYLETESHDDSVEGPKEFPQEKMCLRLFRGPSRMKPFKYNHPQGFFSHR
Chain of UniProt Q13572 (Q13572 whole entry): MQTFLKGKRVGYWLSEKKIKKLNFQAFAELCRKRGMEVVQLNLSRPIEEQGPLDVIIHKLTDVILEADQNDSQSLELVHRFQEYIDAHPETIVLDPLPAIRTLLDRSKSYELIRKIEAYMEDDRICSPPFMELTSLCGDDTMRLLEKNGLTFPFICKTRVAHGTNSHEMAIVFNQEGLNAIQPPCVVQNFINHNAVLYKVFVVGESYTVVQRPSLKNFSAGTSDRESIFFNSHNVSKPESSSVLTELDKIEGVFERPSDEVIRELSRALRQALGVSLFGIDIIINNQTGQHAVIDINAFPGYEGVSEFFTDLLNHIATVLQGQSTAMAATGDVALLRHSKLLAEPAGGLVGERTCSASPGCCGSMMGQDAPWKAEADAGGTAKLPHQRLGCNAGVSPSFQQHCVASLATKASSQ
Chain of UniProt Q12872 (Q12872 whole entry): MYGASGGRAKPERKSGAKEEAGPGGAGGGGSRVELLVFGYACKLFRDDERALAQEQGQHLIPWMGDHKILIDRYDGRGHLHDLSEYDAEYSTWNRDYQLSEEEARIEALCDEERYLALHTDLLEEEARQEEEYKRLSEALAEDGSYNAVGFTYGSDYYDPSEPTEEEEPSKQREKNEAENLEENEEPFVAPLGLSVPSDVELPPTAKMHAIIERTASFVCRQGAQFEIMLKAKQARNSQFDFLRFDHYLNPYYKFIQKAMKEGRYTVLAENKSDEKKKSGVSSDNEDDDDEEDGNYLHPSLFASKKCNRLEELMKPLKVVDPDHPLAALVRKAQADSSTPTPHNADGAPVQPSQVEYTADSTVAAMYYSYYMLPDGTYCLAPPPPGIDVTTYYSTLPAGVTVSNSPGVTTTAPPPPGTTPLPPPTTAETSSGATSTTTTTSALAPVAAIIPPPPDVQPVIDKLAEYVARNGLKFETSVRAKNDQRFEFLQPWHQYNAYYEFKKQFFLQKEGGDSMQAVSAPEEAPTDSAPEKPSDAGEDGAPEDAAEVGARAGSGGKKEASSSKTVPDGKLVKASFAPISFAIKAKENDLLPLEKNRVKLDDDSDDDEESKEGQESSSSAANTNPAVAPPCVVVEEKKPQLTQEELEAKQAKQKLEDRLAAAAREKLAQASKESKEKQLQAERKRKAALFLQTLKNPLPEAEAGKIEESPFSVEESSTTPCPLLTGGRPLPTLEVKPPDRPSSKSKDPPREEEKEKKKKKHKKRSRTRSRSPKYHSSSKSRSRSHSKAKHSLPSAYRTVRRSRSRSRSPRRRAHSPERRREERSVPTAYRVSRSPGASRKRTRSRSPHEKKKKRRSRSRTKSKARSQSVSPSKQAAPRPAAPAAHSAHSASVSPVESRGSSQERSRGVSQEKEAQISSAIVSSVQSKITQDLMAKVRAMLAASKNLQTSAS
Chain of UniProt Q8WWI5 (Q8WWI5 whole entry): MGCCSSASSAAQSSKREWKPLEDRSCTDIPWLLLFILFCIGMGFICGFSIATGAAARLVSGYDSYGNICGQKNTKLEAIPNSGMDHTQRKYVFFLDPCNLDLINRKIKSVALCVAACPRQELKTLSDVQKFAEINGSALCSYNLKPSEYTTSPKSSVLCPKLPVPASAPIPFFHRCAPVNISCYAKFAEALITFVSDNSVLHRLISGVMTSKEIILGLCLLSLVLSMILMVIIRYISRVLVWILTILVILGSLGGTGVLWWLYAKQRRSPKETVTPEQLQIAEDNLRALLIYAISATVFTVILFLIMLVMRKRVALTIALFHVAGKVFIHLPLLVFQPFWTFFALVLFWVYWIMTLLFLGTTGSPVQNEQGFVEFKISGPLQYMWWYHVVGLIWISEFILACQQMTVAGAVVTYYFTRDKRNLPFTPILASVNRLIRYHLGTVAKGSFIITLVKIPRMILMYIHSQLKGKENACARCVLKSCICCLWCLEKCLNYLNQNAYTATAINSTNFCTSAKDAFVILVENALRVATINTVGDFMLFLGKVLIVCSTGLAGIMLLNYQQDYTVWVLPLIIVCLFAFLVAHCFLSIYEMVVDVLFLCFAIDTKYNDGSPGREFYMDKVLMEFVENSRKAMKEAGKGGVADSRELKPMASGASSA
Chain of UniProt P61962 (P61962 whole entry): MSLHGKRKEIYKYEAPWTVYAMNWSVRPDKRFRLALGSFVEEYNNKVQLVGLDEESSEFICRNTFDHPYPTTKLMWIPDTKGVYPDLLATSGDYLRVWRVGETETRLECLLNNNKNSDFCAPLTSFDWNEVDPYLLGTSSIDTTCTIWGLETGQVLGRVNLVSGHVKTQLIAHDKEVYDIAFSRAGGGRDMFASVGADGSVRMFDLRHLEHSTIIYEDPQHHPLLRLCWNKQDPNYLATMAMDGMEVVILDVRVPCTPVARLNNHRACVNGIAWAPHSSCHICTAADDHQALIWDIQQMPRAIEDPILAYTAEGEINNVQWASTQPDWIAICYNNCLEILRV
Chain of UniProt Q8N3X1 (Q8N3X1 whole entry): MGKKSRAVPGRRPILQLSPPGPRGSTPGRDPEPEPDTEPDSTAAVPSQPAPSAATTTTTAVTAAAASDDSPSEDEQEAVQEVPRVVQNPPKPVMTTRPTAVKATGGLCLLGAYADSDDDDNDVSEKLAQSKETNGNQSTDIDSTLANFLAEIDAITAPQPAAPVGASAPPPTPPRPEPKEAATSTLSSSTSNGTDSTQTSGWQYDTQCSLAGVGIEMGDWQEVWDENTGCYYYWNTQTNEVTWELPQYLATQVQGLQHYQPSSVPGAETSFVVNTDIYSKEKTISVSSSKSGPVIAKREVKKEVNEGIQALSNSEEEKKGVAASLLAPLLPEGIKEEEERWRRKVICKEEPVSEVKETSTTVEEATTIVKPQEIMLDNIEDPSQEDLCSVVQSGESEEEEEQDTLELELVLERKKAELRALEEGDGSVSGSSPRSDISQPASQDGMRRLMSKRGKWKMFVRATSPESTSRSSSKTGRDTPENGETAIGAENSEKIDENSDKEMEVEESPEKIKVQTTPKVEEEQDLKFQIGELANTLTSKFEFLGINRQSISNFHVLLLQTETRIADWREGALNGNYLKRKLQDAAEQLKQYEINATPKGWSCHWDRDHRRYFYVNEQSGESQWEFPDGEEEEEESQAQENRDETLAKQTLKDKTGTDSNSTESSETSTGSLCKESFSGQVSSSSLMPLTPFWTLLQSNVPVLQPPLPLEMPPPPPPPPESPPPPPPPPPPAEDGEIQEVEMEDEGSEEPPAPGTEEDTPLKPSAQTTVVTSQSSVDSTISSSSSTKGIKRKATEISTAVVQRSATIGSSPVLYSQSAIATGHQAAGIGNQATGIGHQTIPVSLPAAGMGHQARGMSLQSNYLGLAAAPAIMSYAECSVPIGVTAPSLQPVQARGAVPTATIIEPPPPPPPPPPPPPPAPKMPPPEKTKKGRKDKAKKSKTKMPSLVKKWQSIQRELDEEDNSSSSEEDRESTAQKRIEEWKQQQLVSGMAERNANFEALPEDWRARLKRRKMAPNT

In the case of ITPK1 (UniProt Q13572), the NP40-soluble protein abundance runs as follows: (concentration: 0.1mM) 0.997 ± 0.085; (concentration: 0.5mM) 0.965 ± 0.064; (concentration: 1mM) 0.904 ± 0.095; (concentration: 2mM) 0.981 ± 0.077; (concentration: 4mM) 0.981 ± 0.15; (concentration: 6mM) 0.943 ± 0.18. The NP40-soluble protein abundance worked out at 0.924 ± 0.13 (concentration: 8mM) and 0.953 ± 0.09 (concentration: 10mM).

As to UniProt Q8N3X1|Q8N3X1-2, the NP40-soluble protein abundance is, setting by setting: (concentration: 0.1mM) 1.05 ± 0.043; (concentration: 0.5mM) 1.01 ± 0.076; (concentration: 1mM) 1.09 ± 0.022; (concentration: 2mM) 1.27 ± 0.017; (concentration: 4mM) 1.39 ± 0.024; (concentration: 6mM) 1.64 ± 0.031. The NP40-soluble protein abundance by setting is: (concentration: 8mM) 1.77 ± 0.15; (concentration: 10mM) 2.04 ± 0.24.

On to UniProt P80217|P80217-2, for which the NP40-soluble protein abundance runs as follows: (concentration: 0.1mM) 0.97 ± 0.043; (concentration: 0.5mM) 1.01 ± 0.063; (concentration: 1mM) 0.926 ± 0.044; (concentration: 2mM) 0.902 ± 0.076; (concentration: 4mM) 0.877 ± 0.059; (concentration: 6mM) 0.911 ± 0.067. Also, the NP40-soluble protein abundance (concentration: 8mM) is 0.934 ± 0.052 and the NP40-soluble protein abundance (concentration: 10mM) was determined as 0.938 ± 0.051.

On to THOC5 (UniProt Q13769), for which the NP40-soluble protein abundance by setting is: (concentration: 0.1mM) 1.18 ± 0.0098; (concentration: 0.5mM) 1.35 ± 0.093; (concentration: 1mM) 1.5 ± 0.18; (concentration: 2mM) 1.83 ± 0.36; (concentration: 4mM) 2.21 ± 0.56; (concentration: 6mM) 2.3 ± 0.66. Further, the NP40-soluble protein abundance (concentration: 8mM) turned out to be 2.45 ± 0.77 and the NP40-soluble protein abundance (concentration: 10mM) is 2.37 ± 0.74.

Regarding RAB8A (UniProt P61006), the NP40-soluble protein abundance is, setting by setting: (concentration: 0.1mM) 0.928 ± 0.03; (concentration: 0.5mM) 0.95 ± 0.039; (concentration: 1mM) 0.903 ± 0.041; (concentration: 2mM) 0.849 ± 0.068; (concentration: 4mM) 0.812 ± 0.064; (concentration: 6mM) 0.858 ± 0.085. In addition, the NP40-soluble protein abundance is 0.828 ± 0.046 (concentration: 8mM) and 0.81 ± 0.075 (concentration: 10mM).

With UniProt P61962, the NP40-soluble protein abundance runs as follows: (concentration: 0.1mM) 1.02 ± 0.081; (concentration: 0.5mM) 1.08 ± 0.089; (concentration: 1mM) 0.988 ± 0.07; (concentration: 2mM) 1.04 ± 0.1; (concentration: 4mM) 1.02 ± 0.057; (concentration: 6mM) 1.01 ± 0.092. For the same target, the NP40-soluble protein abundance runs as follows: (concentration: 8mM) 0.946 ± 0.021; (concentration: 10mM) 0.964 ± 0.03.

In the case of UniProt Q8N5G2, the NP40-soluble protein abundance (concentration: 0.1mM) is 1.07 ± 0.1; the NP40-soluble protein abundance (concentration: 0.5mM) turned out to be 1.03 ± 0.089; the NP40-soluble protein abundance (concentration: 1mM) stood at 1.12 ± 0.15; the NP40-soluble protein abundance (concentration: 2mM) amounted to 1.3 ± 0.057; the NP40-soluble protein abundance (concentration: 4mM) amounted to 1.26 ± 0.24; the NP40-soluble protein abundance (concentration: 6mM) turned out to be 1.16 ± 0.17. Moreover, the NP40-soluble protein abundance was determined as 1.24 ± 0.21 (concentration: 8mM) and 1.43 ± 0.25 (concentration: 10mM).

As to UniProt Q12872|Q12872-2, the NP40-soluble protein abundance runs as follows: (concentration: 0.1mM) 0.979 ± 0.031; (concentration: 0.5mM) 1.04 ± 0.027; (concentration: 1mM) 1.17 ± 0.014; (concentration: 2mM) 1.24 ± 0.024; (concentration: 4mM) 1.42 ± 0.016; (concentration: 6mM) 1.52 ± 0.068. For the same target, the NP40-soluble protein abundance is, setting by setting: (concentration: 8mM) 1.7 ± 0.13; (concentration: 10mM) 1.78 ± 0.13.

For GALNT2 (UniProt Q10471), the NP40-soluble protein abundance (concentration: 0.1mM) is 1.02 ± 0.025; the NP40-soluble protein abundance (concentration: 0.5mM) is 0.97 ± 0.021; the NP40-soluble protein abundance (concentration: 1mM) came out at 0.9568 ± 0.0034; the NP40-soluble protein abundance (concentration: 2mM) amounted to 0.917 ± 0.014; the NP40-soluble protein abundance (concentration: 4mM) is 0.928 ± 0.022; the NP40-soluble protein abundance (concentration: 6mM) stood at 0.901 ± 0.012. Also, the NP40-soluble protein abundance (concentration: 8mM) is 0.927 ± 0.046 and the NP40-soluble protein abundance (concentration: 10mM) worked out at 0.861 ± 0.052.

As for UniProt P62805, the NP40-soluble protein abundance is, setting by setting: (concentration: 0.1mM) 0.891 ± 0.063; (concentration: 0.5mM) 0.855 ± 0.058; (concentration: 1mM) 0.972 ± 0.027; (concentration: 2mM) 0.963 ± 0.053; (concentration: 4mM) 1.08 ± 0.048; (concentration: 6mM) 1.22 ± 0.054. In addition, the NP40-soluble protein abundance is 1.2 ± 0.067 (concentration: 8mM) and 1.76 ± 0.14 (concentration: 10mM).

Turning to SLC44A1 (UniProt Q8WWI5), the NP40-soluble protein abundance (concentration: 0.1mM) came to 0.943 ± 0.066; the NP40-soluble protein abundance (concentration: 0.5mM) was determined as 0.931 ± 0.078; the NP40-soluble protein abundance (concentration: 1mM) is 0.926 ± 0.061; the NP40-soluble protein abundance (concentration: 2mM) is 0.894 ± 0.093; the NP40-soluble protein abundance (concentration: 4mM) came out at 0.934 ± 0.07; the NP40-soluble protein abundance (concentration: 6mM) was 0.879 ± 0.1. Also, the NP40-soluble protein abundance amounted to 0.899 ± 0.1 (concentration: 8mM) and 0.938 ± 0.08 (concentration: 10mM).

As for UniProt Q02880|Q02880-2, the NP40-soluble protein abundance reads like this: (concentration: 0.1mM) 1.08 ± 0.06; (concentration: 0.5mM) 1.09 ± 0.065; (concentration: 1mM) 1.21 ± 0.06; (concentration: 2mM) 1.37 ± 0.11; (concentration: 4mM) 1.68 ± 0.17; (concentration: 6mM) 1.85 ± 0.27. For the same target, the NP40-soluble protein abundance by setting is: (concentration: 8mM) 1.99 ± 0.26; (concentration: 10mM) 2.08 ± 0.34.

As for UniProt Q14156|Q14156-3, the NP40-soluble protein abundance was 1.13 ± 0.049 (concentration: 0.1mM); 1.105 ± 0.011 (concentration: 0.5mM); 1.09 ± 0.11 (concentration: 1mM); 1.1 ± 0.021 (concentration: 2mM); 1.21 ± 0.11 (concentration: 4mM); 1.1 ± 0.16 (concentration: 6mM). Moreover, the NP40-soluble protein abundance is, setting by setting: (concentration: 8mM) 1.0338 ± 0.00078; (concentration: 10mM) 1.01 ± 0.013.

Regarding UniProt Q8IXB1|Q8IXB1-2, the NP40-soluble protein abundance is, setting by setting: (concentration: 0.1mM) 1.17 ± 0.21; (concentration: 0.5mM) 1.06 ± 0.11; (concentration: 1mM) 1.08 ± 0.1; (concentration: 2mM) 1.17 ± 0.15; (concentration: 4mM) 1.1 ± 0.11; (concentration: 6mM) 1.11 ± 0.16. The NP40-soluble protein abundance reads like this: (concentration: 8mM) 1.1 ± 0.11; (concentration: 10mM) 1.06 ± 0.084.

In the case of RABGGTA (UniProt Q92696), the NP40-soluble protein abundance is 1.04 ± 0.026 (concentration: 0.1mM); 1.04 ± 0.075 (concentration: 0.5mM); 0.896 ± 0.022 (concentration: 1mM); 0.916 ± 0.068 (concentration: 2mM); 0.91 ± 0.037 (concentration: 4mM); 0.889 ± 0.032 (concentration: 6mM). Moreover, the NP40-soluble protein abundance (concentration: 8mM) was 0.847 ± 0.037 and the NP40-soluble protein abundance (concentration: 10mM) stood at 0.849 ± 0.07.
